Source: PubChem
This is a sample that favours compounds with a hit; in the whole collection about 2.2% have one here.
OPRM1-OPRD1 inv – mu-delta opioid heterodimer inverse agonism | P35372+P41143 | cell-based MOR-DOR heterodimer luminescence | inhibition, % at 9.3 µM | 340,000 compounds, 0.21% hits; in the data active = inhibition above about 22%, passing the limit was not always enough;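 note: 0% = cells with DMSO and 100% = wells without cells with DMSO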
HTR5A inv ctr – HTR5A inverse agonism, opioid heterodimer counter-screen. 340,000 compounds, 0.083% hits. P47898. HTR5A cell line, luminescence. inhibition, % at 9.3 µM; in the data active = inhibition mostly above about 23%, no sharp cut-off; inactive = mostly below about 18%;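 note: 0% = cells with DMSO and 100% = no-cell wells with DMSO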
HGIII-sPLA2 inh – Blocks human group III sPLA2 activity. inhibition, % at 12.2 µM. AID 743126. 370,000 compounds, 0.56% hits. Q9NZ20. QFRET BODIPY PC-A2 liposome hydrolysis, fluorescence;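 active = inhibition above mean plus 3 SD of compounds lying within the high and low control bounds, cut at about 19% in these data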;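 note: 0% = median of test compound wells and 100% = no enzyme DMSO wells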
Target sequence (Q9NZ20 whole entry, looked up): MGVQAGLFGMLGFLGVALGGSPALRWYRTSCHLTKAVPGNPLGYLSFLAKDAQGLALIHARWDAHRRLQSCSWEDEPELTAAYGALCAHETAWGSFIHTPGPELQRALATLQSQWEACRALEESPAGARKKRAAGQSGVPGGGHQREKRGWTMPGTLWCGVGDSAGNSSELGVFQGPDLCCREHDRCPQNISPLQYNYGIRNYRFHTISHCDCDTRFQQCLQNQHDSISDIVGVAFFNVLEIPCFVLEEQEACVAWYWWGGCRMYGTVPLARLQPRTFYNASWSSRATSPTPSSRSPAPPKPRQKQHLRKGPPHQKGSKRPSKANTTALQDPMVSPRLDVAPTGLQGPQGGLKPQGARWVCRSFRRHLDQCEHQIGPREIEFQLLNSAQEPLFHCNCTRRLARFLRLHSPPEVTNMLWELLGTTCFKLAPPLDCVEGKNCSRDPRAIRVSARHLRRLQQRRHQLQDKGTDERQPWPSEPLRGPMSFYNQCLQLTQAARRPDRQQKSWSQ
OPRM1-OPRD1 ag – OPRM1-OPRD1 heterodimerization agonism; cells, luminescence; activation, % at 9.3 µM; 340,000 compounds, 0.3% hits; in the data active = activation above about 18%;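 note: 0% = vehicle-treated cells and 100% = reference agonist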
HTR2A ag – agonists of mouse serotonin 5-HT2A receptor (HTR2A). P35363. 360,000 compounds, 0.66% hits. CHO-K1 mHTR2A beta-arrestin complementation, luminescence; percent of 30 µM serotonin response. activation, % at 7.6 µM;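 active = activation above a run cutoff, the mean activation of all tested compounds plus 3 SD, cut at about 14% in these data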;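 note: 0% = plate median of compound wells and 100% = 30 µM serotonin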
HTR5A ag ctr – activates human HTR5A in OPRM1-OPRD1 agonist counter-screen; P47898; HTR5A agonist assay, luminescence, cell-based; activation, % at 9.3 µM; 340,000 compounds, 0.61% hits; in the data active = activation mostly above about 9.5%, no sharp cut-off; inactive = mostly below about 7.6%;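 note: 0% = cells with vehicle only and 100% = reference agonist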
MOR ag counter – activates human mu opioid receptor in HTR2A counterscreen | U2OS OPRM1 beta-arrestin PathHunter, luminescence; DMSO 0%, DAMGO 9.3 µM 100% | activation, % at 9.3 µM | shares compounds with HTR2A ag | 2,300 compounds, 5.3% hits;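 active = mean activation above the mean of DMSO-only wells plus 3 SD, cut at about 0.5% in these data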
HTR2A ag conf – confirmation of mouse HTR2A serotonin receptor agonists | shares compounds with HTR2A ag | CHO-K1 PathHunter beta-arrestin recruitment, luminescence; DMSO 0%, 30 µM serotonin 100% | 2,300 compounds, 19% hits | activation, % at 7.6 µM | AID 624381;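 active = mean activation across triplicates above the hit threshold derived in the original primary screen, cut at about 15% in these data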
* = called active by the depositor; / = no result given.

SMILES	OPRM1-OPRD1 inv	HTR5A inv ctr	HGIII-sPLA2 inh	OPRM1-OPRD1 ag	HTR2A ag	HTR5A ag ctr	MOR ag counter	HTR2A ag conf
CCOc1cc(CN2CCN(c3cccc(C(F)(F)F)c3)CC2)ccc1OC	-15	-17	11	3	-8	6	/	/
Cc1cc(NC(=O)c2cccc(S(=O)(=O)N3CCCCC3)c2)no1	12	-14	-1	-2	18*	-2	0	-1
C=CCN1C(=O)[C@@H](CC(=O)NCc2cccs2)[C@]2(C(=O)OCC)CCCCC/C=C/12	/	/	-5	/	/	/	/	/
Cc1cc(CSc2nc(C)cc(=O)[nH]2)c2ncccc2c1	4	-17	-9	-1	16*	4	-1	3
Cc1ccc(SCC(=O)NNC(=O)c2ccccc2)cc1C	17	-14	-5	-3	-6	5	/	/
O=C(c1ccco1)N1CCN(Cc2ccccc2Br)CC1	5	16	9	-1	16*	-4	-1	64*
CN(C)C(CNC(=O)c1ccc(S(=O)(=O)Nc2ccccc2F)cc1)c1ccccc1 (stereo not given)	14	16	-8	-3	-12	-1	/	/
COC(=O)[C@H](C(C)C)N1Cc2nnn(Cc3ccccc3)c2C=CS1(=O)=O	/	/	3	/	/	/	/	/
CC(=O)OCCCN1CCC2(CCCCC2)C1=O	/	/	6	/	/	/	/	/
C=CCn1c(SCC(=O)NC2CCCCC2)nnc1-c1ccccn1	12	12	1	-2	14*	4	-1	-1
COc1ccc(S[C@]2(C(=O)N3CCCC3)CC(=O)N(C(=O)Nc3ccc(C)c(Cl)c3)[C@@H]2c2ccc(OC)cc2)cc1	/	/	7	/	/	/	/	/
Cc1cccc(N2C(=O)CS/C2=N\NC(=O)c2cccnc2)c1C	11	-1	3	-2	-2	0	/	/
O=C(O)c1ccccc1N/N=C\c1ccnc2ccccc12	7	10	-2	-1	14*	-4	-1	1
Cc1ccccc1-c1nnc(SCC(=O)N(C)c2c(N)n(Cc3ccccc3)c(=O)[nH]c2=O)n1C	-4	-25	4	1	-7	-1	/	/
Cc1cc(Cl)cc(C)c1OCCNCc1ccccc1	-31	-11	-5	7	21*	3	0	11
COc1ccc(CNC(=S)Nc2ccc(S(N)(=O)=O)cc2)cc1	2	-10	-3	0	-2	7	/	/
Cc1ccc(C)c(C(=O)CCC(=O)Nc2cccnc2)c1	8	-10	-8	-1	15*	4	0	0
CC1(C)O[C@@H]2C[C@H]3[C@@H]4CCC5=CC(=O)C=C[C@]5(C)[C@@]4(F)[C@@H](O)C[C@]3(C)[C@]2(C(=O)CO)O1	5	-28	2	-1	7	-2	/	/
COC(=O)[C@@H]1C[C@@]2(O)[C@H](O)[C@H](O)[C@H](O)C[C@H]2N1CC(c1ccccc1)c1ccccc1	6	-15	6	-1	20*	-2	-1	0
O=C(COc1ccc(Br)cc1)Nc1ccc(C(=O)Nc2ccccc2C(=O)O)cc1	3	-6	-3	-1	18*	2	0	5
CC(C)Oc1nc(-c2ccc(Cl)cc2)nc2ccccc12	6	-13	0	-1	-3	5	/	/
COc1cc(NC(=O)C2CCCN(S(=O)(=O)c3ccc(C)c(C)c3)C2)cc(OC)c1 (stereo not given)	/	/	-39	/	/	/	/	/
COc1ccc(C(=O)NCCc2c[nH]c3ccccc23)cc1OC	16	-9	-26	-3	1	-4	/	/
COc1cccc(N2CCN(S(=O)(=O)c3ccc4nc(-c5ccccc5)[nH]c4c3)CC2)c1	-27	0	-23	6	16*	11	0	-1
CCCCNC(=O)C1(C)CCN1C(=O)Cc1ccc(OC)cc1 (stereo not given)	/	/	6	/	-6	/	/	/
SMILES	OPRM1-OPRD1 inv	HTR5A inv ctr	HGIII-sPLA2 inh	OPRM1-OPRD1 ag	HTR2A ag	HTR5A ag ctr	MOR ag counter	HTR2A ag conf
COc1cc(OC)nc(NC(=O)CS(=O)(=O)c2ccccc2)n1	-20	-7	-2	3	16*	-2	0	3
CCOc1ccccc1NC(=O)c1cccc(NC2=NC3CS(=O)(=O)CC3S2)c1 (stereo not given)	11	-4	10	-2	15*	-1	-1	-3
CCc1ccc(Nc2nnc(SCC(=O)Nc3ccc(C(=O)O)cc3)s2)cc1	1	-17	-6	0	2	6	/	/
COc1ccc(N(C)C(=O)c2ccc(NC(=O)CCS(=O)(=O)c3cccs3)cc2)cc1	1	2	-8	0	15*	9	-1	-1
COc1ccc(C[N+]2=C(N)NC3=C4CCCCC4n4c(=O)n(-c5ccccc5)c(=O)n4C3C2)c(OC)c1 (stereo not given)	/	/	13	/	/	/	/	/
Cc1cccc2sc(N(CCCN(C)C)C(=O)c3ccc(S(=O)(=O)N4CCc5ccccc5C4)cc3)nc12	-102	-13	-6	18	-7	4	/	/
Cc1cc(C)n(CCN(C)C(=O)C2CCC(=O)N(CCc3cccc(F)c3)C2)n1 (stereo not given)	16	1	3	-3	15*	0	0	-3
COC(=O)[C@]12C[C@H](CC(=O)NCC3CCCCC3)C(=O)N(CCc3ccc(OC)c(OC)c3)C1=C[C@H](C(C)C)O[C@@H]2C1CC1	/	/	-4	/	/	/	/	/
CCOC(=O)C(C(=O)OCC)C1N=C(N)N=C2Oc3ccccc3N21 (stereo not given)	-16	0	-2	3	15*	0	0	0
CC(C)(C)c1ccc(C(=O)N2CCNCC2)cc1	7	1	-9	-1	3	-2	/	/
Cc1cc(=O)[nH]c(SCC(=O)Nc2cccc(Cl)c2F)n1	/	/	-2	/	/	/	/	/
c1nc(N2CCN(Cc3ccc4c(c3)OCO4)CC2)c2[nH]cnc2n1	9	4	1	-2	20*	-2	0	75*
CCC(=O)c1ccc(OCC(O)CN2CCN(c3ccccn3)CC2)cc1 (stereo not given)	6	9	-4	-1	29*	-2	0	100*
O=C(O)c1ccc2c(c1)C(=O)N(c1ccc(OCc3ccccc3)cc1)C2=O	8	0	2	-2	17*	0	0	0
COC(=O)[C@]12C[C@H](CC(=O)N3CCSCC3)C(=O)N(CCC3=CCCCC3)C1=C[C@H](C1CCCC1)O[C@@H]2C	/	/	0	/	/	/	/	/
CCN1C(C#N)=C(C#N)N=C(C)CC1(C)C	9	-7	4	-2	25*	3	0	-4
COc1ccccc1CNC(=O)C1CCC(CNS(=O)(=O)c2ccc(C)cc2)CC1 (stereo not given)	14	8	-10	-3	2	-2	/	/
